The source of these data is PubChem BioAssay (EPA / NIEHS).

Experiment [1] deals with human Fibroblast Growth Factor Receptor 1 (FGFR1), FGFR1 (gene 2260) (UniProt P11362). The experiment can be described thus: NVS_ENZ_hFGFR1: NovaScreen (NVS) Enzymatic Assay for human Fibroblast Growth Factor Receptor 1 (FGFR1) (AID 2283159). The essentials:
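Cell-free recombinant kinase with fluorescent substrate, product separated by electrophoretic mobility shift; read 1 hour after dosing, loss of signal relative to DMSO. Initial screen in duplicate at 25 uM, actives followed in concentration series.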

Experiment [2] has as its target Histone deacetylase 3 (Homo sapiens) (UniProt O15379). Kind of experiment: NVS_ENZ_hHDAC3: NovaScreen (NVS) Enzymatic Assay for human Histone Deacetylase 3 (HDAC3) (AID 2283163). In a few lines:
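Cell-free enzyme format: loss of fluorescent product after mobility-shift separation, 1 h incubation, recombinant human HDAC3. Single 25 uM duplicate screen first, then concentration series to a 50 uM top for hits; DMSO as baseline.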

Experiment [3] addresses Protein deacetylase HDAC6 (Homo sapiens) (UniProt Q9UBN7). Kind of experiment: NVS_ENZ_hHDAC6: NovaScreen (NVS) Enzymatic Assay for human Histone Deacetylase 6 (HDAC6) (AID 2283164). In a few lines:
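Concentration-response runs up to 50 uM followed a duplicate 25 uM single-point screen. Deacetylase activity of recombinant human HDAC6 read by fluorescence after 1 h, with mobility-shift separation of substrate and product; DMSO as baseline.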

For experiment [4], the target named is human LYN Proto-Oncogene, Src family Tyrosine Kinase (LynA), LYN (gene 4067) (UniProt P07948). Kind of experiment: NVS_ENZ_hLynA: NovaScreen (NVS) Enzymatic Assay for human LYN Proto-Oncogene, Src family Tyrosine Kinase (LynA) (AID 2283173). The essentials:
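Recombinant kinase with fluorescent substrate; product separated from substrate by electrophoretic mobility shift and read 1 h after dosing. Duplicate screen at 25 uM, then concentration-response up to 50 uM; activity scored as signal loss against DMSO.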

The target in experiment [5] is human Esterase Plasma (ES), BCHE (gene 590) (UniProt P06276). The experiment can be described thus: NVS_ENZ_hES: NovaScreen (NVS) Enzymatic Assay for human Esterase Plasma (ES) (AID 2283157). In a few lines: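 Primary single-concentration screen at 25 uM in duplicate, then concentration-response to a 50 uM top dose. Human plasma esterase activity detected colorimetrically after 0.25 h incubation, with DMSO as baseline.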

Experiment [6] addresses human Matrix Metalloproteinase-3 (MMP3), MMP3 (gene 4314) (UniProt P08254). Kind of experiment: NVS_ENZ_hMMP3: NovaScreen (NVS) Enzymatic Assay for human Matrix Metalloproteinase-3 (MMP3) (AID 2283185). The essentials: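 Fluorescent substrate turnover by recombinant MMP3 read after 1 h, signal loss scored against DMSO. Compounds first run in duplicate at 25 uM single dose, then actives confirmed by concentration series.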

In experiment [7] the target is human FYN Proto-Oncogene, Src family Tyrosine Kinase (Fyn), FYN (gene 2534) (UniProt P06241). Kind of experiment: NVS_ENZ_hFyn: NovaScreen (NVS) Enzymatic Assay for human FYN Proto-Oncogene, Src family Tyrosine Kinase (Fyn) (AID 2283161). In a few lines:
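Cell-free kinase activity read by fluorescence after mobility-shift separation of substrate and product, 1 h post-dose. Initial single concentration 25 uM in duplicate, then concentration-response follow-up; DMSO baseline.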

In experiment [8] the target is Mitogen-activated protein kinase 3 (Homo sapiens) (UniProt P27361). Kind of experiment: NVS_ENZ_hMAPK3: NovaScreen (NVS) Enzymatic Assay for human Mitogen-Activated Protein Kinase 3 (MAPK 3) (AID 2283177). The essentials: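 Chemicals were first tested in duplicate at 25 uM, with hits re-run as concentration series (max 50 uM). Recombinant enzyme activity, measured 1 h post-dose in a cell-free format, was read by fluorescence/mobility shift relative to DMSO.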

Experiment [9] addresses human Matrix Metalloproteinase-7 (MMP7), MMP7 (gene 4316) (UniProt P09237). Kind of experiment: NVS_ENZ_hMMP7: NovaScreen (NVS) Enzymatic Assay for human Matrix Metalloproteinase-7 (MMP7) (AID 2283183). The essentials: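 Compounds first tested at 25 uM in duplicate, then at up to 50 uM in concentration series if active. Protease activity measured by fluorescence intensity 1 h after dosing, with fitting relative to DMSO.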

For experiment [10], the target named is human IkappaB Kinase alpha (IKKa), CHUK (gene 1147) (UniProt O15111). Kind of experiment: NVS_ENZ_hIKKa: NovaScreen (NVS) Enzymatic Assay for human IkappaB Kinase alpha (IKKa) (AID 2283167). In a few lines: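 Compounds first run in duplicate at 25 uM, those meeting threshold (e.g. 30% inhibition) retested to maximum 50 uM. Enzyme activity of recombinant IKKa measured by fluorescence with electrophoretic mobility shift separation, 1 hour post-dosing, DMSO baseline.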

The target of experiment [11] is human Ephrin type-A Receptor 1 (EphA1), EPHA1 (gene 2041) (UniProt P21709). The experiment can be described thus: NVS_ENZ_hEphA1: NovaScreen (NVS) Enzymatic Assay for human Ephrin type-A Receptor 1 (EphA1) (AID 2283158).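 Note: activity is signal loss versus DMSO meaning EphA1 kinase inhibition.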 The essentials:
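Recombinant kinase, fluorescent substrate, mobility-shift separation, fluorescence read at 1 h. Single-point duplicates at 25 uM; hits (e.g., ≥30% inhibition) run singleton concentration-response, max 50 uM. DMSO = negative control/baseline.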

In experiment [12] the target is human Matrix Metalloproteinase-2 (MMP2), MMP2 (gene 4313) (UniProt P08253). The experiment can be described thus: NVS_ENZ_hMMP2: NovaScreen (NVS) Enzymatic Assay for human Matrix Metalloproteinase-2 (MMP2) (AID 2283184). In a few lines: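 Compounds first screened in duplicate at a single 25 uM, with actives followed up in concentration series. Recombinant human MMP2 cleaves a fluorogenic substrate; fluorescence taken at 1 h, inhibition fitted relative to DMSO.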

The target of experiment [13] is human MET Proto-Oncogene, Receptor Tyrosine Kinase (MET), MET (gene 4233) (UniProt P08581). Kind of experiment: NVS_ENZ_hMet: NovaScreen (NVS) Enzymatic Assay for human MET Proto-Oncogene, Receptor Tyrosine Kinase (MET) (AID 2283180). The essentials:
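Hits from a 25 uM duplicate screen were retested in concentration series up to 50 uM. Enzyme activity was measured by fluorescence after electrophoretic separation of product from substrate, 1 h after compound addition, relative to DMSO.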

Experiment [14] addresses human Ephrin type-B Receptor 2 (EphB2), EPHB2 (gene 2048) (UniProt P29323). The experiment can be described thus: NVS_ENZ_hEphB2: NovaScreen (NVS) Enzymatic Assay for human Ephrin type-B Receptor 2 (EphB2) (AID 2283156). The essentials: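 Compounds were first tested in duplicate at 25 uM, with hits rerun singly in concentration series up to 50 uM. Enzyme activity on fluorescent substrate was read at 1 h by mobility-shift separation, scored as signal loss relative to DMSO.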

Experiment [15] deals with Glycogen synthase kinase-3 beta (Homo sapiens) (UniProt P49841). The experiment can be described thus: NVS_ENZ_hGSK3b: NovaScreen (NVS) Enzymatic Assay for human Glycogen Synthase Kinase-3 beta (GSK3b) (AID 2283165). The essentials:
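Recombinant enzyme with specific fluorescent substrate, 1 h, product separated by electrophoretic mobility shift. Primary duplicate screen at 25 uM; actives (e.g. 30% inhibition) followed in singleton concentration-response to 50 uM. Signal loss fitted versus DMSO.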

The target in experiment [16] is human Janus Kinase 2 (Jak2), JAK2 (gene 3717) (UniProt O60674). The experiment can be described thus: NVS_ENZ_hJak2: NovaScreen (NVS) Enzymatic Assay for human Janus Kinase 2 (Jak2) (AID 2283169). The essentials: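 Single-point duplicate screen at 25 uM, with hits run in concentration series to a 50 uM top dose. Substrate-product separation by mobility shift with fluorescence detection, 1 h post-dosing; DMSO baseline.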

Experiment [17] deals with human Matrix Metalloproteinase-1 (MMP1), MMP1 (gene 4312) (UniProt P03956). The experiment can be described thus: NVS_ENZ_hMMP1: NovaScreen (NVS) Enzymatic Assay for human Matrix Metalloproteinase-1 (MMP1) (AID 2283181). In a few lines:
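Cell-free fluorescent substrate assay of human MMP1, read after 1 h. A single 25 uM duplicate screen was followed by concentration series to a maximum of 50 uM for actives meeting threshold; inhibition analysed against DMSO baseline.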

Several values for one entry are separate records, joined by “and”; a condition that tells them apart may be missing. Equal values may be shown once. Inconclusive results are not listed. Where a structure was tested more than once in an assay, its records may differ in their call. Activity calls are given as the source filed them. Rule for the calls: active = hit-call score of the fitted dose curve at least 0.9, where 1 is the maximum; inconclusive = response in the unintended direction; inactive = score below 0.9.

What is called AC50 is the concentration giving half of the maximal activity seen.

Sequence of human Matrix Metalloproteinase-7 (MMP7), MMP7 (gene 4316) (P09237 whole entry, looked up): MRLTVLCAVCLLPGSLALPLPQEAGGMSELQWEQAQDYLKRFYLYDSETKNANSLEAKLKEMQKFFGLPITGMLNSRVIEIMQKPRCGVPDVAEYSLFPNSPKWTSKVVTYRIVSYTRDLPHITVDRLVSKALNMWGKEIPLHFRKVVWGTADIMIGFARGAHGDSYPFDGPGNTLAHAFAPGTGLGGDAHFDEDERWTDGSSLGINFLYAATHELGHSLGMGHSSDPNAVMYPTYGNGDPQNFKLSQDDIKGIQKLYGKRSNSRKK
Sequence of Protein deacetylase HDAC6 (Homo sapiens) (Q9UBN7 whole entry, looked up): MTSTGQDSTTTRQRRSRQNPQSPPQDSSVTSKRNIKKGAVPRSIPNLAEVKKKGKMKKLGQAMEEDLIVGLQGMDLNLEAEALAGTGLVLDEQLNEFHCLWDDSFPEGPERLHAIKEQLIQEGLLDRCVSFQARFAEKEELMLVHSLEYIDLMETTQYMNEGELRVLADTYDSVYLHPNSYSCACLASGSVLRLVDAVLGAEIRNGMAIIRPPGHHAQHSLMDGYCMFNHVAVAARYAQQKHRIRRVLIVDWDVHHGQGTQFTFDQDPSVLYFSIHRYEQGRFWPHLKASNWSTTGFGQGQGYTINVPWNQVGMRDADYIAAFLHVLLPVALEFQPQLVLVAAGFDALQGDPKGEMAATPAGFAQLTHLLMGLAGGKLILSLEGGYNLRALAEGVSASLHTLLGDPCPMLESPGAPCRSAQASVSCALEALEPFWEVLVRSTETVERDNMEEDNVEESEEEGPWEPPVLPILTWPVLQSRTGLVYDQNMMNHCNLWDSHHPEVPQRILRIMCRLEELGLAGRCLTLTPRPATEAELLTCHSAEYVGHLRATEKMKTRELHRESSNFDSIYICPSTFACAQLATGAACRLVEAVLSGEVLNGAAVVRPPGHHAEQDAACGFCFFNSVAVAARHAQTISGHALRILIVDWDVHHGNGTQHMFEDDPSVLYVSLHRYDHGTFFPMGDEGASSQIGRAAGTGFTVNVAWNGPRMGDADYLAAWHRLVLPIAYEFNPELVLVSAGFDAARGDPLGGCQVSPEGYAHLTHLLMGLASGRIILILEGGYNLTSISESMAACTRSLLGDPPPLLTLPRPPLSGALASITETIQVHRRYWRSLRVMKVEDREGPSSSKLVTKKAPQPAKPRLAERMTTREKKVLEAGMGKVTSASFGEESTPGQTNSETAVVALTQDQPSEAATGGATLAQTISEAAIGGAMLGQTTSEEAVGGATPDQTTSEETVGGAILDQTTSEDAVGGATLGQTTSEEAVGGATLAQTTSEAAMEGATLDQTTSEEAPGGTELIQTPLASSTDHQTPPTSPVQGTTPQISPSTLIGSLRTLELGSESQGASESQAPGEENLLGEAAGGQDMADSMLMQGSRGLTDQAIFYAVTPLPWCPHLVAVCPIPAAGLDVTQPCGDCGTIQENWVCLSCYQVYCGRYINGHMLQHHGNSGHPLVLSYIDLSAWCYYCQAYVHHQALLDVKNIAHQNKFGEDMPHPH
Sequence of human Esterase Plasma (ES), BCHE (gene 590) (P06276 whole entry, looked up): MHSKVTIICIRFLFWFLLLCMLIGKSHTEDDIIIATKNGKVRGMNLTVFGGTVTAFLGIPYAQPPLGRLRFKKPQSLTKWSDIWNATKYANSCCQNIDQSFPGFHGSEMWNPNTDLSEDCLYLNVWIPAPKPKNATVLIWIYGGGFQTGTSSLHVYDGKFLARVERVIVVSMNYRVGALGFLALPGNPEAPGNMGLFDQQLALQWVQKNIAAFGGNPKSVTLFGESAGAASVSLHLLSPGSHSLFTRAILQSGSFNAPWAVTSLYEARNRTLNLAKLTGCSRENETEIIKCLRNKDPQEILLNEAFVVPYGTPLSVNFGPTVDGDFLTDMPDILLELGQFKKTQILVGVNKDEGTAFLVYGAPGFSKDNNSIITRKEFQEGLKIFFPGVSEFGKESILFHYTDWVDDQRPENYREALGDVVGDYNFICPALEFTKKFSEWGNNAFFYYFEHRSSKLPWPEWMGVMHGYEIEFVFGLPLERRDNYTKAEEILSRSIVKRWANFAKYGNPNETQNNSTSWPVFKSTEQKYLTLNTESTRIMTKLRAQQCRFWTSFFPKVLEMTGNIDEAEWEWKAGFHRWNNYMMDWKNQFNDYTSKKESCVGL
Sequence of human MET Proto-Oncogene, Receptor Tyrosine Kinase (MET), MET (gene 4233) (P08581 whole entry, looked up): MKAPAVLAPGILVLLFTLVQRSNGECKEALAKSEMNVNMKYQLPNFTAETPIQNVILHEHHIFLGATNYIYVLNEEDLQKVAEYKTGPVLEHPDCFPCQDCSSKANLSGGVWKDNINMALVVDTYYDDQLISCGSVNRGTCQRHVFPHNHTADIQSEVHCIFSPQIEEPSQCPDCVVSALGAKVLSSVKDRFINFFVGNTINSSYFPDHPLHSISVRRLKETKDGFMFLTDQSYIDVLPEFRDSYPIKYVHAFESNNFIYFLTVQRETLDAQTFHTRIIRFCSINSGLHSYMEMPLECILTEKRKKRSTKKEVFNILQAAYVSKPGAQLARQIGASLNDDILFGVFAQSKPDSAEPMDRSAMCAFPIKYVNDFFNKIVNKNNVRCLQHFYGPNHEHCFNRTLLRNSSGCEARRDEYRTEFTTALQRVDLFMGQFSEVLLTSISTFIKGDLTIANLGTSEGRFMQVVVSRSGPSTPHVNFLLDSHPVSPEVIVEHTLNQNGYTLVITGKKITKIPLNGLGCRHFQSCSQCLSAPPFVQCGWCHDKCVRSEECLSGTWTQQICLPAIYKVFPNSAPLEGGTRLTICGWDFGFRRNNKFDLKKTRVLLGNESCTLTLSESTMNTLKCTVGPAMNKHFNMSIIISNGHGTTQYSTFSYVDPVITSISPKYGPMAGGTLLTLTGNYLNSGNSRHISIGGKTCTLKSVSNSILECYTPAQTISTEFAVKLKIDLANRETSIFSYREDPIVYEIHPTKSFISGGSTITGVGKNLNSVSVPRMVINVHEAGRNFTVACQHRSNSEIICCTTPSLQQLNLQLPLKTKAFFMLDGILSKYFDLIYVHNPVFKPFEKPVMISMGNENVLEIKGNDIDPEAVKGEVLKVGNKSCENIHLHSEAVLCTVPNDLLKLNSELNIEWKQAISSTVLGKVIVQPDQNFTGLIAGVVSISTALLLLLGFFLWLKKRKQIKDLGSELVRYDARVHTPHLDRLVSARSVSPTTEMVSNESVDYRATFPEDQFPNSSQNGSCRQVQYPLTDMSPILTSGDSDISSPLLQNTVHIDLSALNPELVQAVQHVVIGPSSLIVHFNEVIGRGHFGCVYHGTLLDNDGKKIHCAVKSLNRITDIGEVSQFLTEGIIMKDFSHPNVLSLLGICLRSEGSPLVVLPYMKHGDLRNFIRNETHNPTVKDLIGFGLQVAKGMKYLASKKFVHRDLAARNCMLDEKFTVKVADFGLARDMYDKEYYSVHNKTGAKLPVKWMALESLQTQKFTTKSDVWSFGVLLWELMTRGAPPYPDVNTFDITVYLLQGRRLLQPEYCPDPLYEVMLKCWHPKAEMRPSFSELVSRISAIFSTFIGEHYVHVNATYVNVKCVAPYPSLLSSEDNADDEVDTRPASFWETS
Sequence of human Matrix Metalloproteinase-1 (MMP1), MMP1 (gene 4312) (P03956 whole entry, looked up): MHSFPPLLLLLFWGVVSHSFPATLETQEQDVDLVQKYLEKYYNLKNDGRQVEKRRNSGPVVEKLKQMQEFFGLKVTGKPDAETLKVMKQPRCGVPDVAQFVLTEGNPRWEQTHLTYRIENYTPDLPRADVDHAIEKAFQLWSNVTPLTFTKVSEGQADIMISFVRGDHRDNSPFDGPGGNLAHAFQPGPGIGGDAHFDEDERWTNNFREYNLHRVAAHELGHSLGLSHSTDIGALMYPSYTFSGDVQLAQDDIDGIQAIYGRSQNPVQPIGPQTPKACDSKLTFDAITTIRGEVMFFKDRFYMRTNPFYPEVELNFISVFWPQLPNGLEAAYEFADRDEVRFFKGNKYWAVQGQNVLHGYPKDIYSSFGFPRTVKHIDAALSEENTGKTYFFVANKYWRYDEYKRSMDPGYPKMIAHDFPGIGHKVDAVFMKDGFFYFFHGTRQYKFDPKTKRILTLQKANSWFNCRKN
Sequence of Histone deacetylase 3 (Homo sapiens) (O15379 whole entry, looked up): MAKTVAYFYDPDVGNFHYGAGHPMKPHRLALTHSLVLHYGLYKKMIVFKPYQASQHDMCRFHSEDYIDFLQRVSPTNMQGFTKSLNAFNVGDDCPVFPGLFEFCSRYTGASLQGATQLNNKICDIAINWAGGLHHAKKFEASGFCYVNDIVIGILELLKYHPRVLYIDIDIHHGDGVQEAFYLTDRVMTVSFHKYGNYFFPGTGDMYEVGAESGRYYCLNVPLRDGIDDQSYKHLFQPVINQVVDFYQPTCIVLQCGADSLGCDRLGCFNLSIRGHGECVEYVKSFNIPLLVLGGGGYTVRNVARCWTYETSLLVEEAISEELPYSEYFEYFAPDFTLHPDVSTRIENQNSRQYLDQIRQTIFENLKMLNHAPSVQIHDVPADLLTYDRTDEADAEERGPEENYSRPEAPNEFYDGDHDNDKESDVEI
Sequence of human LYN Proto-Oncogene, Src family Tyrosine Kinase (LynA), LYN (gene 4067) (P07948 whole entry, looked up): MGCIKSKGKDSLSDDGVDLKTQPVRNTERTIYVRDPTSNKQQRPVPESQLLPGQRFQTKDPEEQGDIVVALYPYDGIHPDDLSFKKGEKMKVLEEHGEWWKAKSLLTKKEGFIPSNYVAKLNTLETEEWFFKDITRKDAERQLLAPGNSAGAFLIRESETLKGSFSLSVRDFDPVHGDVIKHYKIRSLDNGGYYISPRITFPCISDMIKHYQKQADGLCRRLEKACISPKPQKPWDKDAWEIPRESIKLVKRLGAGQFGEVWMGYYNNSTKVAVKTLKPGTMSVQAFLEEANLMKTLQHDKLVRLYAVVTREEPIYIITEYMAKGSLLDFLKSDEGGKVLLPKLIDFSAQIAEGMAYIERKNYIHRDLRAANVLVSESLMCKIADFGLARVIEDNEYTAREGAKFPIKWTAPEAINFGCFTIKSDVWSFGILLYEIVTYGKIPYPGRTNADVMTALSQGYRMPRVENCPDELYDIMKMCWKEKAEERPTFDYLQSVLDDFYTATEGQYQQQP

For the compound `CCCCNC(=O)OCC#CI`, the compound was called inactive in experiment [1], in [3] and in experiment [4]. Besides, the AC50 is 17.5 µM (active) and 14.6 µM (active) in experiment [2]; 25 µM (active) in [3].
For the compound `COC(=O)C=C(C)OP(=O)(OC)OC`, the AC50 in experiment [5] was 13.4 µM (active). The outcome in experiment [6] was inactive.
As for `O=C(Nc1ccccc1)Nc1ccnc(Cl)c1`, the call in experiment [7] was inactive.
Consider `COc1ccc(C(c2ccc(OC)cc2)C(Cl)(Cl)Cl)cc1`, for which the compound was classed as inactive in [8] and in experiment [9].
Turning to `CC(C)(C)c1ccc(CSc2cnn(C(C)(C)C)c(=O)c2Cl)cc1`, the result in experiment [10] was inactive.
For `N#Cc1cc(Br)c(O)c(Br)c1`, the result in [11] and in [9] was inactive.
Consider `COP(=S)(OC)Oc1nc(Cl)c(Cl)cc1Cl`, for which the call in [5] was inactive.
Turning to `CCNc1nc(Cl)nc(NCC)n1`, the compound was called inactive in [8] and in experiment [12].
As to `CN(C)C(=S)SSC(=S)N(C)C`, the compound was called inactive in [13].
In the case of `CCCN(CCC)c1c([N+](=O)[O-])cc(S(N)(=O)=O)cc1[N+](=O)[O-]`, the compound was called inactive in [14], in [11], in [1], in [15], in [16] and in [13].
As to `CS/C(C)=N/OC(=O)N(C)SN(C)C(=O)O/N=C(\C)SC`, the AC50 in experiment [5] was 3.07 µM (active). Besides, the result in experiment [3] was inactive.
As for `CC(C)C1(C)N=C(c2nc3ccccc3cc2C(=O)O)NC1=O` (stereo unspecified), in experiment [17], the compound was classed as inactive.
In the case of `CNC(=O)ON=CC(C)(C)SC`, in experiment [5], the AC50 was 11.1 µM (active).
Turning to `CCOP(=S)(OCC)SCn1c(=O)oc2cc(Cl)ccc21`, in [9], the outcome was inactive.
For the compound `CCCC1COC(Cn2cncn2)(c2ccc(Cl)cc2Cl)O1` (stereo unspecified), in [17], the AC50 is 6.45 µM (active).
For the compound `O=C(O)c1nc(Cl)ccc1Cl`, in experiment [6], the compound was called inactive.
Regarding `COC(=O)c1ccccc1C(=O)OC`, the outcome in experiment [4] was inactive.
